PubChem BioAssay AID1159580 (chemical genetic matrix, 2015)
“And” between values parts separate entries of the source, which are not always exact repeats. Identical values can stand only once. Screen size: about 5,500 compounds; about 2,000 (36%) were called active. Not shown: some 18% with an inconclusive outcome. Rule as the data show it: active = normalized growth mostly below about 0.91 (no sharp cut-off); inconclusive = no clear call, values can overlap the other calls; inactive = mostly above about 0.92. The list shows a part of the results.

Assay: chemical genetic growth profiling, strain panel (AID 1159580);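 also: tested at 20 µM; growth read once vehicle control cultures reached saturation at 30 °C; 1 = growth at the plate median or of vehicle wells; lower values mean less growth of the strain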
Details: S. cerevisiae deletion strains, growth OD

Measured: normalized growth

O=C1C[C@@H](c2ccc(O)cc2)Oc2cc(O)cc(O)c21
inactive: locus YAL013W, strain DEP1, active compounds read low 1.02 | locus YAL021C, strain ccr4, active compounds read low 0.987 | locus YAL026C, strain drs2, active compounds read low 0.969 | locus YAL030W, strain snc1, active compounds read low 0.953 | locus YBL061C, strain skt5, active compounds read low 0.974 | locus YBR009C, strain hhf1, active compounds read low 0.959 | locus YBR021W, strain FUR4, active compounds read low 0.995 | locus YBR023C, strain chs3, active compounds read low 0.955 | locus YBR171W, strain sec66, active compounds read low 0.989 | locus YBR229C, strain ROT2, active compounds read low 1.02 | locus YBR231C, strain swc5, active compounds read low 0.972 | locus YBR279W, strain paf1, active compounds read low 0.97 | locus YCL011C, strain gbp2, active compounds read low 0.952 | locus YCL016C, strain dcc1, active compounds read low 0.969 | locus YCL029C, strain bik1, active compounds read low 1.03 | locus YCL061C, strain MRC1, active compounds read low 0.979 | locus YCL069W, strain vba3, active compounds read low 0.966 | locus YCR088W, strain abp1, active compounds read low 0.955 | locus YDL005C, strain med2, active compounds read low 0.978 | locus YDL035C, strain GPR1, active compounds read low 1.01 | locus YDL040C, strain nat1, active compounds read low 0.976 | locus YDL074C, strain BRE1, active compounds read low 1.01 | locus YDL101C, strain DUN1, active compounds read low 1.01 | locus YDL134C, strain PPH21, active compounds read low 1.01 | locus YDL185W, strain tfp1, active compounds read low 1.01 | locus YDL192W, strain arf1, active compounds read low 1.01 | locus YDR001C, strain nth1, active compounds read low 0.964 | locus YDR069C, strain doa4, active compounds read low 0.944 | locus YDR101C, strain arx1, active compounds read low 1.01 | locus YDR137W, strain rgp1, active compounds read low 0.955 | locus YDR150W, strain NUM1, active compounds read low 1.01 | locus YDR159W, strain sac3, active compounds read low 0.942 | locus YDR162C, strain NBP2, active compounds read low 1.01 | locus YDR195W, strain ref2 0.931 | locus YDR297W, strain sur2, active compounds read low 0.97 | locus YDR318W, strain mcm21, active compounds read low 1.01 | locus YDR334W, strain swr1, active compounds read low 0.962 | locus YDR335W, strain msn5, active compounds read low 0.979 | locus YDR388W, active compounds read low 1.01 | locus YDR392W, strain spt3, active compounds read low 0.862 | locus YDR502C, strain sam2, active compounds read low 1.01 | locus YEL003W, strain gim4, active compounds read low 0.977 | locus YEL037C, strain rad23, active compounds read low 0.968 | locus YEL061C, strain CIN8 (second series), active compounds read low 0.949 | locus YEL061C, strain CIN8, active compounds read low 1.01 | locus YER015W, strain faa2, active compounds read low 0.982 | locus YER016W, strain bim1, active compounds read low 0.971 | locus YER110C, active compounds read low 1.02 | locus YER111C, strain swi4, active compounds read low 0.958 | locus YER155C, strain BEM2 (second series), active compounds read low 0.875 | locus YER155C, strain BEM2, active compounds read low 1.01 | locus YER167W, strain BCK2, active compounds read low 1.01 | locus YFR010W, strain ubp6, active compounds read low 0.924 | locus YGL078C, strain dbp3, active compounds read low 1.02 | locus YGL086W, strain mad1, active compounds read low 1.01 | locus YGL167C, strain pmr1, active compounds read low 0.949 | locus YGL173C, strain kem1, active compounds read low 0.969 | locus YGL227W, strain vid30, active compounds read low 0.948 | locus YGL240W, strain doc1, active compounds read low 0.944 | locus YGL248W, strain PDE1, active compounds read low 1.01 | locus YGL253W, strain hxk2, active compounds read low 0.983 | locus YGR078C, strain PAC10, active compounds read low 1.01 | locus YGR135W, strain pre9, active compounds read low 1 | locus YGR229C, strain SMI1, active compounds read low 1.01 | locus YGR252W, strain gcn5, active compounds read low 0.988 | locus YHR013C, strain ard1, active compounds read low 0.933 | locus YHR027C, strain rpn1, active compounds read low 0.971 | locus YHR030C, strain SLT2, active compounds read low 1.01 and 0.975 | locus YHR079C, strain IRE1 (second series), active compounds read low 1.01 | locus YHR079C, strain IRE1, active compounds read low 0.977 | locus YHR094C, strain hxt1, active compounds read low 1 | locus YHR129C, strain ARP1, active compounds read low 1.01 | locus YHR142W, strain chs7, active compounds read low 0.942 | locus YHR200W, strain rpn10, active compounds read low 1.01 | locus YIL066C, strain RNR3, active compounds read low 1.02 | locus YIL073C, strain SPO22, active compounds read low 1.05 | locus YIL125W, strain kgd1, active compounds read low 1.01 | locus YIR030C, strain dcg1, active compounds read low 1.02 | locus YJL092W, strain hpr5, active compounds read low 0.977 | locus YJL095W, strain BCK1 (second series), active compounds read low 0.976 | locus YJL095W, strain BCK1, active compounds read low 0.997 and 0.98 | locus YJL115W, strain asf1, active compounds read low 0.964 | locus YJL129C, strain trk1, active compounds read low 0.947 | locus YJL134W, strain LCB3, active compounds read low 1.01 | locus YJL154C, strain vps35, active compounds read low 0.967 | locus YJL164C, strain tpk1, active compounds read low 0.97 | locus YJL166W, strain qcr8, active compounds read low 0.968 | locus YJL168C, strain set2, active compounds read low 1.02 | locus YJL187C, strain SWE1 (second series), active compounds read low 1.02 | locus YJL187C, strain SWE1, active compounds read low 0.965 | locus YJR043C, strain POL32, active compounds read low 1.01 | locus YJR066W, strain TOR1, active compounds read low 0.935
